The list is not random: actives were taken first. Their share in the collection is about 7.9%.
Marburg entry inh: Marburg virus entry inhibition; Marburg virus pseudotyped entry inhibition, cell reporter; Potency, µM (top dose mostly 37.8 µM), inactives show at the highest dose activity change, negative = inhibition, actives largely listed as inhibitors; hit rate 1.8% among 300,000; calls by dose curve; tested in HEK293 cells; note: potency is the fitted concentration of half-maximal effect
LASV entry inh: Lassa virus entry inhibition; Lassa virus pseudotype entry inhibition, cell reporter; Potency, µM (highest dose often 37.9 µM), for the others: top-dose activity change, negative = inhibition, most hits filed as inhibitors; hit rate 1.2% among 300,000; AID 540256; calls by dose curve; tested in HEK293 cells; note: potency is the fitted concentration of half-maximal effect; nearly all actives have a fitted effect of over 50% in size
FMDV inh: blocks foot and mouth disease virus. AID 1159524. FMDV antiviral cell-based qHTS. Potency, µM (highest dose often 57.9 µM), for the others: at the highest dose activity change, negative = inhibition, most hits filed as inhibitors. hit rate 1.2% among 410,000; calls by dose curve; tested in HEK293T cells; note: read-out not given here; potency is the fitted concentration of half-maximal effect; nearly all actives have a fitted effect of over 45% in size
HCMV inh: blocks human cytomegalovirus replication | HFF cells, HCMV-luciferase reporter, 72 h; active compounds read low | activity change, negative = inhibition, % at 57.5 µM | hit rate 4.5% among 410,000; in the data active = activity change below about -60%; inconclusive = no clear call, values can overlap the other calls; inactive = above about -39%
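Compounds were evaluated in HFFs infected with an HCMV luciferase reporter virus (MOI 1 PFU/cell). Luciferase in lysates collected 72 h post infection served as the replication measure.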
HCV inhibitor: inhibitors of hepatitis C virus infection. Huh7.5.1 HCVcc-Cre infection, luciferase reporter, 44 h. Potency, µM (doses to about 41.8 µM), for the others: at the top dose activity change, negative = inhibition, most hits filed as inhibitors. hit rate 3.4% among 340,000. AID 651820; active = well fitted inhibition curve with a large enough effect; inconclusive = small, poorly fitted or top-dose-only effect, or another doubt; inactive = no such curve, though single readings can be large or run the other way; note: potency is the fitted concentration of half-maximal effect
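HCVcc-Cre virus at an moi near 0.5 was added right after compound to cells cultured 4 h from seeding (1,000 cells/well). Luciferase activity was determined 44 h later, 15 min after substrate addition at RT.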
Active calls of the source: *; ? = inconclusive; nt = no result given; ! = a repeat was not active; [ ] = dose if it differs, or a comment. % is set by controls: 0 for no effect and ±100 for the full control effect.

SMILES | Marburg entry inh | LASV entry inh | FMDV inh | HCMV inh | HCV inhibitor
COc1cc(=O)n2c(c1C(=O)NC(C)c1ccco1)CCN(Cc1cc3ccccc3o1)CC2 (stereo not given) | nt | nt | 0.8% | nt | nt
CCC(=O)C1=C(c2cccc(OC)c2)N(C(=O)CC)n2c(nnc2C2CCCCC2)S1 | nt | ? | -18.7% | -91.5* | nt
CCC(C)OC(=O)C1=C(C)NC2=C(C(=O)C(C(=O)OC)C(C)C2)C1c1ccc(N(C)C)cc1 (stereo not given) | 6.5% | 12.6% | 35.6% | 29.1 | ?
COc1ccc(NC(=O)C(C)(C)n2cc(NC(=O)c3ccc4ccccc4n3)cn2)cc1 | nt | nt | nt | 67.1 | nt
CCN(CC)CCOC(=O)c1c(C)oc2ccc(OC)cc12 | ? | 5.0% | nt | -65.6* | -16.2%
COC(=O)c1ccccc1-c1ccc(C(c2c(C)[nH][nH]c2=O)c2c(C)[nH][nH]c2=O)o1 | -23.9%[46.1 µM] | ? | 20µM* | -33.7 | 11.8%
O=C(C1CCC1)N1CCc2cc(S(=O)(=O)Nc3ccc4c(c3)OCO4)ccc21 | ? | -25.0% | -15.2% | -72.0* | ?
O=C(COc1ccccc1Cl)Nc1ccc(NC(=O)c2ccco2)cc1 | 12.0%[46.1 µM] | -6.2% | -6.4% | -19.3 | -14.7%
CC(C)CNC(=O)CCc1nc(-c2ccccc2)no1 | -1.7% | -9.3% | -3.3% | -4.2 | -8.7%
Cc1oc(=O)c(NC(=O)c2cccc(Cl)c2)cc1C(=O)c1ccccc1 | ? | -17.1% | -20.5% | -84.3* | ?
COc1ccc(/C=N/NC(=O)c2cccc(OC(F)(F)C(F)F)c2)c(OC)c1OC | 23.3% | 10µM* | -20.7% | 23.3 | ?
Cc1cn([C@H]2C[C@H](O)[C@@H](CCC(=O)NCC(c3ccccc3)c3ccccc3)O2)c(=O)[nH]c1=O | nt | nt | -16.3% | 2.3 | nt
Cc1nc(N2CCN(Cc3ccc(Cl)cc3)CC2)c2oc3ccccc3c2n1 | ? | 8.0%[46.1 µM] | ? | -38.5 | 8.91µM*
Cc1nc(-c2ccc(-c3ccc(C(=O)N4CCc5cc6c(cc54)C4(CCN(C)CC4)CO6)cc3)c(C)c2)no1 | 5.01µM* | nt | -17.1% | nt | nt
Cc1ccc(C(=O)NCCn2cc(SCC(=O)N3CCOCC3)c3ccccc32)cc1 | -1.3% | nt | -17.3% | -63.1* | -19.8%
Cc1cn2c(=O)cc(COC(=O)c3cccc(NC(=O)COc4ccc(Cl)cc4)c3)nc2s1 | nt | ? | -2.2% | 3.2 | nt
Cc1ccc(NC(=O)c2c(C)nc3sc(C(=O)NC4CCCC4)c(N)c3c2-c2ccco2)c(C)c1 | -0.5% | 10.5% | -15.3% | 6.2 | ?
Cc1ccc(C(=O)N2CCc3cc(CNC(=O)c4ccnn4C)ccc32)cc1 | nt | ? | ? | -70.2* | nt
COc1cc(C(=O)Oc2c(CN3CCOCC3)cc(Cl)c3cccnc23)cc(OC)c1OC | -2.5% | nt | ? | nt | ?
O=C(Cc1cc(=O)[nH][nH]1)N/N=C/c1cccc(Cl)c1Cl | ? | -1.6% | -10.2% | -102.1*! | -0.1%
Cc1cccc(-c2cc3nc4c(c(N5CCCC(O)C5)n3n2)CCC4)c1 (stereo not given) | ? | ? | nt | -26.5 | 7.08µM*
Cc1cc(C2(c3ccc(O)c(C)c3)C(=O)Nc3ccccc32)ccc1O | ? | ? | ? | -79.6* | 11.4%
CCN(CC)c1ccc(C(=O)OCc2cc(=O)oc3cc(O)ccc23)cc1 | ? | 14.6µM* | ? | -103.5* | 22.4µM*
COc1ccc(N)cc1-n1c(C)ccc1C | ? | -1.1%[46.1 µM] | 3.4% | -65.5* | 0.708µM*
O=C(CSc1nc(-c2ccccc2)[nH]c1-c1ccccc1)Nc1ccc2c(c1)OCO2 | ? | ? | ? | -108.7* | nt
SMILES | Marburg entry inh | LASV entry inh | FMDV inh | HCMV inh | HCV inhibitor
COc1ccc(CNC(=O)COc2cc3c(c4oc(=O)cc(C)c24)CCC(C)(C)O3)cc1 | nt | nt | ? | 14.1 | 7.08µM*
CN1CCN(c2ncc3nc(-c4ccc(Cl)cc4)c(=O)n(CCC#N)c3n2)CC1 | nt | nt | -7.6% | nt | nt
Cc1cc(C(=O)COC(=O)Cc2n[nH]c(=O)c3ccccc23)c(C)n1-c1cccc(C(F)(F)F)c1 | 11.2µM* | ? | ? | -16.1 | ?
Cn1cc(Cl)cc1-c1ncc(Cc2c[nH]c(N)[n+]2C)o1 | nt | nt | nt | -11.5 | nt
O=[N+]([O-])c1cccc(/C=N/NC2CCS(=O)(=O)C2)c1 (stereo not given) | 3.1%[46.1 µM] | 1.1%[46.1 µM] | 5.4% | 36.3 | 15.1%
Cc1cccc(C(=O)NC(=S)NNC(=O)Cc2ccccc2)c1 | 1.0% | 16.5% | -25.7% | -83.5* | ?
COCCn1c(C)cc(C(=O)CSc2nc(C)c(C)c(C)n2)c1C | 12.8%[46.1 µM] | -4.7% | -24.3% | 14.9 | -4.9%
COc1ccc(-c2cc3ccccc3nc2N)cc1OC | nt | nt | ? | 117.2 | 11.2µM*
Cc1cccc(C(=O)NC(=S)NNC(=O)c2ccccc2Cl)c1 | ? | ? | -12.5% | -66.9* | ?
COc1ccccc1NC(=O)COc1cc(Br)c(CNCCCN2CCOCC2)cc1OC | nt | nt | -5.5% | -37.4 | 11.2µM*
CSc1ccc(CCNC(=O)CCn2c(=O)c3cccn3c3ccc(F)cc32)cc1 | nt | 8.8%[46.1 µM] | -15.6% | -21.7 | nt
CN(C)CCCn1c(N)c(S(=O)(=O)c2ccccc2)c2nc3ccccc3nc21 | -19.6%[46.1 µM] | 0.1% | 12.2% | nt | -6.4%
CCCC[n+]1c2ccccc2cc2ccccc21 | nt | nt | 28.2µM* | ? | 6.31µM*
CS(=O)(=O)Nc1ccccc1C(=O)Nc1ccccc1Cl | 8.4% | 15.9% | -3.1% | 32.9 | 8.2%
O=C(Nc1ccc(Cl)c(C(F)(F)F)c1)c1ccc2c(c1)CCN2S(=O)(=O)c1ccccc1 | ? | ? | -18.7% | -74.5* | nt
CCOc1ccccc1NC(=O)C1CCC(CNS(=O)(=O)c2ccc3c(c2)CCCC(=O)N3)CC1 (stereo not given) | nt | -4.9%[46.1 µM] | -5.9% | -4.5 | nt
CC(=O)c1ccc(NC(=O)C(C)OC(=O)c2cccc(-n3cnnn3)c2)cc1 (stereo not given) | 3.4% | -2.0% | ? | -22.4 | -17.1%
O=C(OCc1cc(=O)n2nc(C3CC3)sc2n1)c1cccc(NC(=O)c2ccccc2Cl)c1 | nt | ? | ? | 10.6 | nt
COc1cccc(NC(=O)c2ccc3c(c2)OCCO3)c1 | ? | 1.12µM* | -42.9% | 31.9 | -14.4%
COc1cc(C(=O)NC2CCN(C)CC2)ccc1Nc1ncc2c(n1)N(CCc1ccccc1)CCC(=O)N2C | 0.8% | nt | 0.0% | -77.6* | -48.5%
COC(=O)Cn1c(CN2CCc3ccccc3C2)nc2c1c(=O)n(C)c(=O)n2C | nt | nt | ? | -66.4* | -24.4%
CCC(=O)C1=C(c2cccc([N+](=O)[O-])c2)N(C(=O)CC)n2c(nnc2C2CCCCC2)S1 | nt | ? | 0.0% | -99.3* | nt
Cc1ccc(OCC(=O)NC(=S)Nc2ccccn2)c(Br)c1 | ? | ? | 15.8µM* | -62.5* | 18.0%
Cc1cc(C)c2c(=O)[nH]c(SCC(=O)c3ccc(F)c(C)c3)nc2n1 | 1.0%[46.1 µM] | ? | -11.6% | -102.6* | 20.4%
COc1ccccc1C(=O)Nc1nnc(S(=O)(=O)N2CCCCCC2)s1 | nt | 2.8%[46.1 µM] | 16.5% | -8.7 | 2.1%
COc1ccc(CCNC(=O)CCn2c(=O)c3ccccc3n(Cc3c(C)cc(C)cc3C)c2=O)cc1OC | 0.7%[46.1 µM] | -3.5%[46.1 µM] | 2.8% | 10.1 | nt
CCOC(=O)C1=C(CN2CCOCC2)NC(=O)NC1c1cc(C)ccc1C (stereo not given) | -14.9% | -15.4% | nt | -32.2 | 8.9%
CN(C(=O)CSc1nnc(COc2ccccc2)o1)c1ccccc1 | ? | -20.5%[46.1 µM] | 4.1% | -16.0 | nt
CCn1nc(-c2ccccc2)nc2c(=O)n(C)c(=O)nc1-2 | 0.891µM* | ? | 1.78µM* | nt | 2.82µM*
COC(=O)N1CCC2(CCN(C(=O)Nc3ccc(OC)cc3)CC2)CC1 | nt | nt | 5.9% | nt | nt

Assay outcomes deposited in PubChem by National Center for Advancing Translational Sciences (NCATS).
